Each structure is given as a SMILES string. This is part of a sample that, as a whole, favours compounds with a hit. Of some 83,000 tested, about 20% had one in any assay.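 Plates (96-well) were seeded with cells, treated with compound at one concentration, and incubated for 48 hours before percent growth was determined.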 Values without a mark were called inactive. The source made the active and inactive calls. How the source made its calls: active means growth percent below 10; inactive means the rest.

Holding throughout (assay): NCI-60 one-dose screen, 48 h (100 = growth as untreated, 0 = no growth, -100 = all killed)
Holding throughout (conditions): 10 µM unless noted

Test [1] has as its system HCT-15 colon.
The subject of test [2] is HT29 colon.
Test [3] has as its system SNB-19 CNS.
In test [4] the test system is U251 CNS.
The test system of test [5] is PC-3 prostate.
Test [6] relates to SK-MEL-5 melanoma.
Test [7] has as its system UACC-62 melanoma.
For test [8], the system named is LOX IMVI melanoma.
Test [9] deals with SK-MEL-28 melanoma.
Test [10] concerns SK-MEL-2 melanoma.
Test [11] relates to EKVX NSCLC.
Test [12] relates to SN12C renal.
Test [13] concerns UO-31 renal.
The test system of test [14] is TK-10 renal.
Test [15] relates to ACHN renal.
The test system of test [16] is CAKI-1 renal.
Test [17] relates to A498 renal.
Test [18] deals with CCRF-CEM leukemia.
The test system of test [19] is MOLT-4 leukemia.

On to `O=C(CN1CCN(c2cc3c(cc2F)c(=O)c(C(=O)O)cn3C2CC2)CC1)Nc1cc(=O)[nH]c(=O)[nH]1`, for which the growth was 96.1% in test [1]; 102% in [2]; 97.4% in test [3]; 106% in test [4]; 99% in [5]; 98.9% in [6]. In addition, the growth was 96% in test [7]; 101% in [8]; 101% in test [9]; 107% in [10]; 92% in [11]; 97.7% in [12]. Further, the growth in [13] was 79.7%; in [14], 100%; in test [15], 100%; in test [16] it was 95.4%; in test [17] it was 100%; in [18], 109%. Further, the growth in test [19] is 102%.

For `COc1cccc(-c2nc3sccn3c2-c2ccnc(NCCCNS(=O)(=O)c3ccc(Cl)cc3)c2)c1`, the growth is 37.8% in [1]; 42.6% in test [2]; 69.4% in [3]; 63.5% in test [4]; 26.2% in [5]; 1.31% (active) in [6]. In addition, the growth in test [7] was 6.77% (active); in test [8], 39.2%; in test [9], 69.6%; in [10], 45.3%; in test [11], 47.8%; in test [12] it was 41.1%. The growth was 11.9% in test [13]; 83.1% in test [14]; 36.3% in [15]; 32.6% in [16]; 38.7% in test [17]; 23.2% in [18]. Moreover, the growth in test [19] was 21.6%.

As for `COc1cc(NCCCCN=C(N)NC(N)=NC(C)C)c2ncccc2c1`, the growth is 122% in test [1]; 53.9% in test [2]; 55.9% in test [3]; 50% in test [4]; 22.9% in test [5]; 17% in [6]. For the same molecule, the growth in test [7] is 77%; in test [8], 46.6%; in [9], 86.4%; in test [10] it was 43.7%; in [11] it was 68%; in test [12], 32.6%. Besides, the growth is 71.6% in test [13]; 90.4% in [14]; 108% in test [15]; 116% in test [16]; 133% in [17]; 48.8% in test [18]. The growth in test [19] was 54.1%.

On to `COCCOC(=O)C1=C(C)NC(=S)NC1c1ccc2c(c1)OCO2` (stereo not drawn), for which the growth was 102% in [1]; 96.7% in test [2]; 100% in test [3]; 104% in test [4]; 95.7% in [5]; 97.6% in test [6]. Moreover, the growth is 102% in test [7]; 101% in test [8]; 114% in test [9]; 93% in test [10]; 105% in test [11]; 104% in test [12]. Also, the growth in test [13] was 87.8%; in test [14], 104%; in test [15] it was 106%; in [16] it was 99.8%; in test [17], 96.1%; in test [18], 104%. Moreover, the growth in [19] was 96.9%.

On to `C=C(C[n+]1ccccc1)[C@@H]1CC[C@]2(C(=O)OC)CC[C@]3(C)[C@H](CC[C@@H]4[C@@]5(C)CC[C@H](O)C(C)(C)[C@@H]5CC[C@]43C)[C@@H]12`, for which the growth in [1] was 106%; in [2], 94.5%; in test [3] it was 106%; in [4], 99%; in test [5] it was -77.4% (active); in [6] it was 96.5%. The growth in [7] is 91.5%; in test [8], 92%; in [9], 108%; in test [10] it was 100%; in test [11], 104%; in test [12] it was 95.4%. The growth was 74% in test [13]; 113% in test [14]; 96.5% in [15]; 90.6% in test [16]; 123% in test [17]; 99% in [18]. Besides, the growth in test [19] was 101%.

In the case of `C=C1C(=O)O[C@H]2[C@H]1CC/C(Cn1cc(Cc3c[nH]c4ccccc34)nn1)=C\CC[C@@]1(C)O[C@@H]21`, the growth in test [1] was -25.9% (active); in [2] it was 3.04% (active); in [3] it was 65.4%; in [4], 37.6%; in test [5], 38.7%; in test [6] it was 24.9%. The growth in [7] was 38%; in test [8], -76.2% (active); in test [9] it was 20%; in test [10], 51.2%; in test [11], 53.6%; in [12], 39.4%. For the same molecule, the growth in test [13] is -71.1% (active); in test [14], 14.7%; in test [15], -36.1% (active); in test [16], 31.7%; in test [17] it was 64.3%; in [18] it was -17.1% (active). Further, the growth in test [19] was -1.1% (active).

Turning to `CSc1nc2sc3c(c2c(=O)n1-c1ccc(C(C)C)cc1)CCC(=O)C3`, the growth in [1] was -15.9% (active); in [2], 11.4%; in test [3], 9.58% (active); in test [4] it was -80% (active); in [5], -6.64% (active); in test [6], -79.9% (active). Further, the growth was -20.8% (active) in [7]; -39.6% (active) in test [8]; 28.7% in test [9]; 63.8% in test [10]; 23.1% in test [11]; 6.68% (active) in [12]. Further, the growth was -67.2% (active) in test [13]; 7.34% (active) in test [14]; -19.9% (active) in [15]; -9.77% (active) in test [16]; 96.3% in test [17]; -11.8% (active) in test [18]. For the same molecule, in test [19], the growth was -12.6% (active).
